# Reference: PMC5540273 (PLoS ONE, 2017)
# System: PAK3
# Conditions: concentration: 1 μM, replicates: in singlicate; n = 1
# 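Also: KINOMEscan kinase panel screen.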
row,Structure (SMILES),%Inh [%]
1,CCn1c(-c2ccoc2)nc2cnccc21 [SB-733887],0
2,CCS(=O)c1ccc(-c2coc3ccc(-c4nnc(C)o4)cc23)cc1 (stereo not shown),33
3,Nc1ncnc2c1ncn2-c1ccc(Cl)cc1 [AH2635],7
4,O=c1cc(N2CCOCC2)nc2n(Cc3ccc(F)c(Cl)c3)ccn12 [GSK2297099],0
5,COc1ccc(CNC(=O)NC2CCN(c3ccnc(Nc4ccc(F)cc4)n3)C2)cc1 (stereo not shown) [GSK1379706],0
6,COc1cc(Nc2ccnc3ccc(C(F)(F)F)cc23)cc(OC)c1OC [GW577382],31
7,O=C(Nc1n[nH]c2nc(-c3ccccc3)c(Br)cc12)C1CC1 [SB-708998],9
8,Nc1n[nH]c2nnc(-c3ccccc3)c(-c3ccccc3)c12 [GW554060],0
9,CCc1nc(-c2cccc(C)c2)c(-c2ccncc2)s1,0
10,O=C(NCCNc1ccnc(Nc2ccc(F)cc2)n1)Nc1ccc2c(c1)OCO2 [GSK1379882],0
11,Fc1cccc(CSc2nnc(-c3ccc4c(c3)CCO4)o2)c1,19
12,Cn1c(=O)c(F)c(Nc2ccc(I)cc2F)c2c(=O)n(OC[C@H](O)CO)cnc21,1
13,COc1cc(Nc2nccc(N3CCC(NC(=O)C4COc5ccccc5O4)C3)n2)cc(OC)c1OC (stereo not shown) [GSK1379761],10
14,CCC(=O)c1c(-c2ccccc2)c2cc(Cl)ccc2c(=O)n1Cc1cc(S(C)(=O)=O)n(CCC(C)(C)O)n1,21
15,Nc1ncnc2c1ncn2-c1cccc(F)c1 [SKF-97560],0
16,CCCNC(=O)Nc1ccc(Oc2ncnc3ccn(C)c23)cc1,0
17,COc1ccc(Nc2nccc(N3CCC(NS(=O)(=O)c4ccc(NC(C)=O)cc4)C3)n2)cc1 (stereo not shown) [GSK1379729],7
18,COc1cc2ncn(-c3cc(OCc4ccncc4Br)c(C(N)=O)s3)c2cc1OC [GW854278],0
19,CN1C(=O)C(Nc2cc(Cl)c(O)c(Cl)c2)=C(c2ccc(Cl)cc2)C1=O [SB-404321],0

row,Structure (SMILES),%Inh [%]
1,CCC(=O)c1c(-c2ccccc2)c2cc(Cl)ccc2c(=O)n1Cc1cc(S(C)(=O)=O)n(CC(F)F)n1,0
2,O=C1NC(=O)C(c2ccccc2)=C1Nc1cccc(O)c1 [SB-390534],26
3,Cc1cccc(-c2cc(-c3c[nH]nc3-c3ccccn3)ccn2)c1 [GW679395],1
4,Nc1nc(N)c2nc(-c3ccccc3)[nH]c2n1 [SKF-12778],0
5,COc1ccc(-n2cnc3c(N)ncnc32)cc1 [SKF-97236],28
6,COc1cccc(-n2cnc3c(N)ncnc32)c1 [SKF-97416],0
7,FC(F)(F)c1ccc(-c2ncn(CCCN3CCOCC3)c2-c2ccncc2)cc1 [SB-217780],12
8,Cc1nnc(-c2ccc3ncn(-c4ccc(S(C)=O)cc4)c3c2)o1 (stereo not shown),0
9,COC(=O)c1c(-c2ccccc2)c2cc(Br)ccc2c(=O)n1Cc1ccc(NC(=O)CCC(=O)O)cc1,0
10,Cl.c1ccc(Cn2cnc3cc(Nc4ncnc5ccccc45)ccc32)cc1 [GW272142],0
11,Cc1ccc(-c2ccc3c(ccc4sc5c(c43)NC[C@@H](C)N=C5N(C)C)n2)cn1,0
12,CN1C(=O)C(Nc2ccccc2)=C(c2ccccc2)C1=O [SB-300079],0
13,COc1cc2nccc(Nc3ccc(OCc4ccc(NC(C)=O)cc4)cc3)c2cc1OC.Cl [GW440135],0
14,COc1cc2ncn(-c3cc(OCCCc4ccccc4)c(C(N)=O)s3)c2cc1OC [GSK205189],6
15,Cc1nnc(-c2ccc(C)c(-c3ccc(C(=O)O)cc3)c2)o1 [GW608005],0
16,O=C(Nc1n[nH]c2cc(-c3ccccc3F)ccc12)C1CC1 [SB-733371],0
17,CCC(=O)c1c(-c2ccccc2)c2cc(Cl)ccc2c(=O)n1Cc1cc(C(=O)NC2CC2)n(C)n1,11
18,CCC(=O)c1c(-c2ccccc2)c2cc(Cl)ccc2c(=O)n1Cc1ccc(C(=O)O)cc1,0
